# In the supplement of paper PMC8728848:
# This is one part of a sample in which the strongest signals are shown more often than they occur.
# B1: MpAFP NterminalRI GFP (Marinomonas primoryensis) (protein)
# chain: MSDNQFPFATLGNAIGFITKLDGSVTVQSIDGQERVLKLGDPIFFGETVLTGGSGSVTIAFVDGTDVVIGGDSIVEMTDEIYNTGDNEDLVADSSSEIDALQNAILAGDDPTLIQDAPAAGNTLADQQRVDVSIERNDNSAQAGFGVDTQSSLPTYGYDTDNGNGGQATEREYSAPSLSRTLNQSPLLEHHHHHH
# Experiments:
# Experiment in all cases: glycan array binding signal (z-score within array); higher = stronger binding
# Settings in all cases: glycan notation: IUPAC condensed, linker removed
# [1] = molecular target: Glc(a1-6)Glc(a1-6)Glc(a1-6)Glc
# Summary of the method: (§1)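 Glycan array data came from 3228 arrays in the Consortium for Functional Glycomics database, and only arrays with an available protein sequence were kept. Glycan names were put into IUPAC-condensed notation, and columns mapping to the same glycan were averaged. The binding signal is a within-array Z-score, averaged across arrays of one protein sequence run at different concentrations or buffers and across linkers. A negative Z-score can be read as non-binding.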
# [2] = molecular target: Glc(b1-4)Glc
# Summary of the method: as §1
# [3] = molecular target: GlcA(b1-6)Gal
# Summary of the method: as §1
# [4] = molecular target: GlcNAc(b1-3)Gal(b1-4)GlcNAc(b1-2)[GlcNAc(b1-3)Gal(b1-4)GlcNAc(b1-6)]Man(a1-6)[GlcNAc(b1-3)Gal(b1-4)GlcNAc(b1-2)Man(a1-3)]Man(b1-4)GlcNAc(b1-4)GlcNAc
# Summary of the method: as §1
# [5] = molecular target: GlcNAc(b1-3)Gal(b1-4)GlcNAc(b1-3)Gal(b1-4)GlcNAc(b1-3)Gal(b1-4)GlcNAc(b1-2)Man(a1-3)[GlcNAc(b1-3)Gal(b1-4)GlcNAc(b1-3)Gal(b1-4)GlcNAc(b1-3)Gal(b1-4)GlcNAc(b1-2)Man(a1-6)]Man(b1-4)GlcNAc(b1-4)GlcNAc
# Summary of the method: as §1
# [6] = molecular target: GlcNAc(b1-3)Gal(b1-4)GlcNAc(b1-3)Gal(b1-4)GlcNAc(b1-3)Gal(b1-4)GlcNAc(b1-2)[GlcNAc(b1-3)Gal(b1-4)GlcNAc(b1-3)Gal(b1-4)GlcNAc(b1-3)Gal(b1-4)GlcNAc(b1-6)]Man(a1-6)[GlcNAc(b1-3)Gal(b1-4)GlcNAc(b1-3)Gal(b1-4)GlcNAc(b1-3)Gal(b1-4)GlcNAc(b1-2)Man(a1-3)]Man(b1-4)GlcNAc(b1-4)[Fuc(a1-6)]GlcNAc
# Summary of the method: as §1
# [7] = molecular target: GlcNAc(b1-3)Gal(b1-4)GlcNAc(b1-3)Gal(b1-4)GlcNAc(b1-3)Gal(b1-4)GlcNAc(b1-3)Gal(b1-4)GlcNAc(b1-2)Man(a1-3)[GlcNAc(b1-3)Gal(b1-4)GlcNAc(b1-3)Gal(b1-4)GlcNAc(b1-3)Gal(b1-4)GlcNAc(b1-3)Gal(b1-4)GlcNAc(b1-2)Man(a1-6)]Man(b1-4)GlcNAc(b1-4)GlcNAc
# Summary of the method: as §1
# [8] = molecular target: GlcNAc(b1-3)Gal(b1-4)GlcNAc(b1-3)Gal(b1-4)GlcNAc(b1-3)GalNAc
# Summary of the method: as §1
# [9] = molecular target: GlcNAc(b1-3)[GlcNAc(b1-6)]Gal(b1-4)GlcNAc
# Summary of the method: as §1
# [10] = molecular target: GlcNAc(b1-4)GlcNAc
# Summary of the method: as §1
# [11] = molecular target: Man(a1-2)Man(a1-3)[Man(a1-2)Man(a1-6)]Man
# Summary of the method: as §1
# [12] = molecular target: Man(a1-3)[Man(a1-6)]Man(b1-4)GlcNAc(b1-4)[Fuc(a1-6)]GlcNAc
# Summary of the method: as §1
# [13] = molecular target: Neu5Ac(a2-3)Gal(b1-3)GalNAc6S
# Summary of the method: as §1
# [14] = molecular target: Neu5Ac(a2-3)Gal(b1-3)]Neu5Ac(a2-3)Gal(b1-4)]GlcNAc
# Summary of the method: as §1
# [15] = molecular target: Neu5Ac(a2-3)Gal(b1-4)GlcNAc(b1-3)Gal(b1-4)GlcNAc(b1-3)Gal(b1-4)GlcNAc(b1-2)Man(a1-3)[Neu5Ac(a2-3)Gal(b1-4)GlcNAc(b1-3)Gal(b1-4)GlcNAc(b1-3)Gal(b1-4)GlcNAc(b1-2)Man(a1-6)]GalNAc
# Summary of the method: as §1
# [16] = molecular target: Neu5Ac(a2-3)Gal(b1-4)GlcNAc(b1-6)[Gal(b1-3)]GalNAc
# Summary of the method: as §1
# [17] = molecular target: Neu5Ac(a2-3)Gal(b1-4)[Fuc(a1-3)]GlcNAc6S
# Summary of the method: as §1
# [18] = molecular target: Neu5Ac(a2-3)[GalNAc(b1-4)]Gal(b1-4)Glc
# Summary of the method: as §1
# [19] = molecular target: Neu5Ac(a2-6)Gal(b1-4)GlcNAc(b1-2)Man(a1-3)[GlcNAc(b1-4)][Neu5Ac(a2-6)Gal(b1-4)GlcNAc(b1-2)Man(a1-6)]Man(b1-4)GlcNAc(b1-4)GlcNAc
# Summary of the method: as §1
# [20] = molecular target: Neu5Ac(a2-6)Gal(b1-4)GlcNAc(b1-2)Man(a1-6)Man(b1-4)GlcNAc(b1-4)GlcNAc
# Summary of the method: as §1
# [21] = molecular target: Neu5Ac(a2-6)Gal(b1-4)GlcNAc(b1-3)Gal(b1-4)GlcNAc(b1-3)Gal(b1-4)GlcNAc(b1-2)Man(a1-3)[Neu5Ac(a2-6)Gal(b1-4)GlcNAc(b1-3)Gal(b1-4)GlcNAc(b1-3)Gal(b1-4)GlcNAc(b1-2)Man(a1-6)]GalNAc
# Summary of the method: as §1
# [22] = molecular target: Neu5Ac(a2-6)Gal(b1-4)GlcNAc(b1-3)Gal(b1-4)GlcNAc(b1-3)[Neu5Ac(a2-6)Gal(b1-4)GlcNAc(b1-3)Gal(b1-4)GlcNAc(b1-6)]GalNAc
# Summary of the method: as §1
# [23] = molecular target: Neu5Ac(a2-6)Gal(b1-4)GlcNAc(b1-3)Gal(b1-4)[Fuc(a1-3)]GlcNAc(b1-3)Gal(b1-4)[Fuc(a1-3)]GlcNAc
# Summary of the method: as §1
# [24] = molecular target: Neu5Ac(a2-6)GalNAc
# Summary of the method: as §1
# [25] = molecular target: Neu5Ac(a2-8)Neu5Ac(a2-3)Gal(b1-4)GlcNAc
# Summary of the method: as §1
# [26] = molecular target: Neu5Gc(a2-3)Gal(b1-4)GlcNAc
# Summary of the method: as §1
# [27] = molecular target: Neu5Gc(a2-6)GalNAc
# Summary of the method: as §1
binder,measurement,setting,value
B1,glycan array binding signal (z-score),[1],-0.16
same,glycan array binding signal (z-score),[2],0.784
same,glycan array binding signal (z-score),[3],-0.407
same,glycan array binding signal (z-score),[4],6.32
same,glycan array binding signal (z-score),[5],6.83
same,glycan array binding signal (z-score),[6],2.6
same,glycan array binding signal (z-score),[7],0.255
same,glycan array binding signal (z-score),[8],-0.344
same,glycan array binding signal (z-score),[9],-0.441
same,glycan array binding signal (z-score),[10],4.84
same,glycan array binding signal (z-score),[11],2.93
same,glycan array binding signal (z-score),[12],-0.195
same,glycan array binding signal (z-score),[13],-0.078
same,glycan array binding signal (z-score),[14],-0.531
same,glycan array binding signal (z-score),[15],2.98
same,glycan array binding signal (z-score),[16],3.31
same,glycan array binding signal (z-score),[17],-0.574
same,glycan array binding signal (z-score),[18],-0.63
same,glycan array binding signal (z-score),[19],-0.202
same,glycan array binding signal (z-score),[20],-0.385
same,glycan array binding signal (z-score),[21],1.24
same,glycan array binding signal (z-score),[22],-0.027
same,glycan array binding signal (z-score),[23],-0.212
same,glycan array binding signal (z-score),[24],-0.388
same,glycan array binding signal (z-score),[25],-0.655
same,glycan array binding signal (z-score),[26],-0.632
same,glycan array binding signal (z-score),[27],3.75
